Rows were chosen to be rich in hits. Some 2.8% of all compounds tested hit in one or more screens of this group.
CBFb RUNX1 block: blocks binding between human CBF-beta and RUNX1; AlphaScreen CBFb-His/RUNX1-biotin binding, biochemical; Potency, µM (highest dose often 59.8 µM), without a hit: top-dose activity, negative = inhibition, most hits filed as inhibitors; 230,000 tested, under 10 active; AID 1477; also: % of control where 0% means no effect
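Compounds were screened at multiple concentrations against a preformed CBF-beta(His)/RUNX1(biotin) complex (30 nM of each) for 15 min at room temperature, followed by 90 min with nickel and streptavidin beads and AlphaScreen reading.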
a7 integrin act: activates integrin-mediated alleviation for muscular dystrophy; AID 624291; alpha7betagal myoblasts, beta-gal FDG fluorescence, 48 h; Potency, µM (doses to about 38.3 µM), for inactives: at the highest dose activation, hits mostly activators; actives 0.064% (n = 350,000);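 also: potency is read from the fitted curve at half-maximal effect; 100% = response of the positive control SU9516; nearly all actives have a fitted effect of over 60% in size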
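Alpha7betagal+/- myoblasts (passage 13) were plated 16-24 hr, then exposed to compounds (1:260 dilution of DMSO stock) for 48 hours at 37C. After MPER lysis, β-galactosidase reporter activity was read as FDG fluorescence (ex 480/em 540) after 30 minutes.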
MBNL1-CUG inh: blocks human MBNL1 binding to CUG repeat RNA. Q9NR56. TR-FRET MBNL1-His/biotin-(CUG)12 binding, 665/545 ratio. Potency, µM (doses to about 57.5 µM), inactives show at the highest dose activity change, negative = inhibition, usual class: inhibitors. AID 2675. actives 0.036% (n = 280,000); active = well fitted inhibition curve with a large enough effect in the signal ratio, with a control signal flat, not every such curve was filed as active; inconclusive = small, poorly fitted or top-dose-only effect, or effect the other way, or a change in a side signal; inactive = no such curve, though single readings can be large or run the other way; the % refers to the signal ratio; also: potency is read from the fitted curve at half-maximal effect; % is scaled to controls: 0 for no effect and ±100 for the full control effect
Target sequence (Q9NR56 whole entry, looked up): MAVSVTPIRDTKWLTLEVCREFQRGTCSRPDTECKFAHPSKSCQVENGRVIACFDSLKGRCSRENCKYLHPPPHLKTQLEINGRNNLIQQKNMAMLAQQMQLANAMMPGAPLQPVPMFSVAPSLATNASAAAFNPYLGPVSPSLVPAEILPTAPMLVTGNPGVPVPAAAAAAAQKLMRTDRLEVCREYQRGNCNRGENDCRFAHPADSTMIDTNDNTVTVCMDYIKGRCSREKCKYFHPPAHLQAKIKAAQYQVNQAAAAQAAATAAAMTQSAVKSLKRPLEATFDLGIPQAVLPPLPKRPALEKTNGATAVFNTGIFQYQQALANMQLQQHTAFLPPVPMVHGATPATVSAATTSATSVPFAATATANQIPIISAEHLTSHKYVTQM
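TR-FRET readout: Ex 340 nm, 665/545 nm emission ratio, normalized to buffer-only (basal) and MBNL1-(CUG)12 controls. Complex of MBNL1-His with Biotin-(CUG)12, compounds 92 nM–58 uM, incubated 60 min at room temperature.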
PTHR1 agonist: PTHR1 (human) receptor agonism; Potency, µM (highest dose often 115 µM), for the others: at the highest dose activation, actives largely listed as activators; AID 743266; HEK293 GP2 PTHR1 cells, GloSensor cAMP luminescence, 1 h; actives 0.075% (n = 410,000); also: potency is read from the fitted curve at half-maximal effect; nearly all actives have a fitted effect of over 55% in size
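HEK-293-derived GP2 cells expressing PTHR1 and a GloSensor cAMP reporter, 3,000/well, plated overnight, given luciferin plus IBMX (each 0.5 mM as added) for 1 h at 37 °C, then compound for 1 h at 37 °C. Luminescence was read after 15 min at room temperature.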
D3 ag: activates the human D3 dopamine receptor; AID 652048; D3R DiscoveRx beta-arrestin cells, luminescence, 90 min; actives 0.58% (n = 410,000); max activation, %; in the data active = max activation above about 30%; also: 0% is about no effect
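Cells at 1500/well, incubated overnight, then treated with pinned compounds (dopamine as control) for 90 min at 37 degrees C. DiscoveRx reagent added for 30 - 60 minutes at room temperature; luminescence read.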
D3 antag: antagonists of human D3 dopamine receptor; P35462; D3R cells, DiscoveRx beta-arrestin luminescence, antagonist mode; hits give low values; max response, negative = inhibition, %; actives 2.5% (n = 360,000); AID 652054; in the data active = max response below about -50%; inconclusive = no clear call, values can overlap the other calls; also: % is scaled to controls: 0 for no effect and ±100 for the full control effect
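Cells expressing the human receptor were seeded at 1500 cells/well, incubated overnight at 37 degrees C in 5% CO2, then exposed to library compounds with dopamine controls for 90 minutes at 37 degrees C before luminescent detection.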
Active calls of the source: *; i = inactive; u = inconclusive; x = no result shown; [ ] = dose if it differs, or a comment. Unless noted, calls follow the shape of the dose curve; as a rule, active = well fitted curve in the direction sought with a large enough effect; inconclusive = small, poorly fitted or top-dose-only effect, or another doubt; inactive = no such curve, though single readings can be large; an effect the other way counts as inactive or inconclusive.

SMILES | CBFb RUNX1 block | a7 integrin act | MBNL1-CUG inh | PTHR1 agonist | D3 ag | D3 antag
Nc1nc2n(n1)C(c1cccs1)CC(c1ccccc1)N2 (stereo not drawn) | 14.2% | 12.7% | 9.7% | -9.5% | 1.6 | -63.9*
CC(=O)C1=C(O)C(=O)N(c2ccc(C(=O)O)cc2)C1c1ccc([N+](=O)[O-])cc1 (stereo not drawn) | x | -3.0% | u | -23.7% | -10.0 | -3.2
O=C(Nc1ccc2nc(-c3ccc4nc[nH]c4c3)[nH]c2c1)c1cccs1 | 29.7% | 17.3% | -20.6% | -5.7%[57.5 µM] | -5.1 | -69.2*
Cc1ccc(C)c(N2CCN(C(=O)c3cc(S(=O)(=O)N4CCCCC4)cn3C)CC2)c1 | x | x | x | i | 3.1 | x
O=C(NC1CCN(Cc2ccc(Cl)cc2)CC1)c1cn(-c2ccccc2)nc1-c1cccnc1 | x | -51.2% | x | -15.1% | -21.6 | -61.7*
COCc1cc(=O)[nH]c(N2CCN(Cc3ccc4c(c3)OCO4)CC2)n1 | x | 6.5% | -11.1% | -17.9% | 1.5 | -7.4
O=c1cc(C(F)(F)F)[nH]c2c(C(F)(F)F)cccc12 | -4.5%[2.36 µM] | -44.0% | u | -0.9% | 23.8 | 56.7
O=C(Cc1cccc([N+](=O)[O-])c1)Nc1cccc(C(=O)N2CCOCC2)c1 | x | 9.5% | x | -2.4% | -19.2 | -51.0*
CS/C(=C\[N+](=O)[O-])Nc1ccc(Cl)cc1 | -5.1% | -8.7% | 4.3% | 28.8%[57.5 µM] | -16.3 | -83.7*
COc1ccc(-c2cnc(C(O)c3ccc(CN4CCCCC4)cc3)[nH]2)cc1 (stereo not drawn) | x | x | x | -22.5% | -14.0 | u
CSc1nnc(C2CCCN2)n1C (stereo not drawn) | -3.3% | -0.5% | -8.5% | i | -4.0 | -54.4*
O=C(C1CCCN(Cc2ccccc2Br)C1)N1CCCCC1 (stereo not drawn) | 1.8% | 1.7% | 0.7% | i | -6.2 | -84.6*
CCSc1nnc(-c2ccc(S(=O)(=O)NCc3cccs3)cc2)o1 | 6.1% | -23.1% | 128.4% | -24.3% | 6.1 | -66.4*
O=C(C1=C[C@H](c2csc3ccccc23)C[C@H](OCc2ccc(CO)cc2)O1)N1CCOCC1 | -0.3% | 17.3% | 3.4% | i | 2.4 | 19.9
Cn1cc(C(=O)c2ccc(Cl)cc2Cl)cc1C(=O)N/N=C(\N)COc1cccc(C(F)(F)F)c1 | -15.0% | -54.6% | -5.0% | -10.4%[57.5 µM] | 8.4 | -15.0
O=S(=O)(Nc1nc2ccccc2nc1NCc1ccco1)c1ccc(Cl)cc1 | 3.8% | -38.5% | 8.0% | -27.0%[57.5 µM] | 6.5 | -29.3
O=C(O)c1ccc(N=N/C(=N\Nc2ccc(C(=O)O)cc2)c2ccccc2)cc1 | x | 1.8% | x | -16.6% | -29.0 | -53.2*
Cc1cccc(NC(=O)C(=O)NCC2CCCN2S(=O)(=O)c2cccs2)c1 (stereo not drawn) | x | 7.0% | x | -21.2% | -12.7 | -3.1
COc1ccc(C#Cc2ccc3c(c2)c(=O)c2ccccc2n3C)cc1 | x | -1.1% | 0.3% | i | 1.0 | 46.8
CCc1nn(CC(=O)NCCCOC)c(=O)c2cc3occc3n12 | x | x | x | -19.4% | -4.2 | x
Fc1ccc(CN2CCCCCCC2)c(F)c1 | 1.6% | 10.5% | 0.4% | u | -2.5 | -52.9*
CCc1nc2ccc(C(=O)NCCCN3CCCC3=O)cn2c1N(CC)C(C)=O | x | x | x | -23.7% | -4.7 | -55.9*
O=C(NCc1ccccc1)c1cc(C2CCCN(S(=O)(=O)c3cccs3)C2)on1 (stereo not drawn) | x | x | x | -40.7% | -21.1 | -68.3*
C[C@]1(OC(=O)/C=C\c2ccccc2)C[C@@H](O)[C@@]2(O)C=CO[C@@H](O[C@H]3O[C@@H](CO)[C@@H](O)[C@@H](O)[C@@H]3O)[C@H]21 | 6.2%[21.7 µM] | x | x | x | x | x
CCn1c(CC(=O)Nc2ccc(C)cc2)nnc1SCC(=O)N1CCOCC1 | x | 8.8% | 3.0% | i | 4.4 | 14.0
Cc1cccc(N2CCN(C(=O)COc3noc4nc(C)cc(C)c34)CC2C)c1 (stereo not drawn) | x | -11.8% | x | -23.6% | 33.8* | 22.0
